Screening data as filed in PubChem.
An excerpt weighted towards active compounds, which were near 3% of everything screened.
OvCa metastasis – ovarian cancer metastasis inhibition, 3D TME model; SKOV3ip1-GFP adhesion/invasion on 3D omental model, fluorescence; AID 1963576; Potency, µM (top dose mostly 45.8 µM), hits mostly inhibitors; 46,000 tested, 0.1% active; note: nearly all actives have a fitted effect of over 65% in size
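Adhesion/invasion was scored as fixed GFP-labeled SKOV3ip1 cell counts (488/509 nm), normalized to DMSO and tomatine controls. Cancer cells in serum-free medium, with four compound doses (0.36-46 umol/L), sat 2 hr at RT then 16 hr at 37 C on a 48 hr fibroblast/mesothelial/ECM culture.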
S16 viability – toxic to S16 Pmp22-F2sN Schwann cells; S16 Pmp22-F2sN Schwann cells viability, CellTiter-Glo, 24 h; Potency, µM (titrated, usually from 57.5 µM), hits mostly cytotoxic; 43,000 tested, 0.48% active; note: nearly all actives have a fitted effect of over 65% in size
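CellTiter-Glo counter-screen, qHTS, 1536-well. Cells: S16(c9) Pmp22-F2sN, 500-1,000/well in DMEM + 10% FBS. Cpd 23 nL pin transfer, 24 h, 37C/5% CO2. Read: luminescence, CCD imager.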
mTORC1 inh – mTORC1 pathway inhibition measured by phospho-rpS6 | Tsc2-/- p53-/- MEF, phospho-rpS6 immunofluorescence/PI, 24 h | Potency, µM (doses to about 38.3 µM), actives largely listed as inhibitors | 44,000 tested, 0.78% active; note: nearly all actives have a fitted effect of over 50% in size
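Immunofluorescence of rpS6 phosphorylation in Tsc2-/-, p53-/- MEFs after 24 h compound exposure, normalized to propidium iodide signal. Activity is expressed as % positive cells, thresholded with 7.5 nM rapamycin.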
PMP22 txn – PMP22 gene transcription modulation; Potency, µM (highest dose often 57.5 µM), actives largely listed as inhibitors; 43,000 tested, 2% active; S16 Pmp22-F2sN Schwann cells (luciferase reporters placed in the Pmp22 gene), FLuc/NLuc coincidence luminescence, 24 h; active = clear falling dose curves in both reporters; inconclusive = both reporters move, but less clearly or upward; inactive = either reporter flat; the % is the NLuc reporter signal
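Rat S16 Pmp22-F2sN cells, 500-1,000/well in phenol red-free DMEM + 10% FBS, compound-treated 24 h (37C, 5% CO2). Luminescence: FLuc read, Stop&Glo added, NLuc read.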
p53null 32C kill – p53 null cell cytotoxicity, permissive temperature; H1299-neo p53 null cells, ATP luminescence, 24 h, 32C; Potency, µM (titrated, usually from 46.1 µM), most hits filed as cytotoxic; 55,000 tested, 0.62% active; AID 903; note: nearly all actives have a fitted effect of over 55% in size
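We seeded p53-null H1299-neo cells, incubated them overnight at 37C, and added compounds across a range up to 46 uM. After 24 hours at 32C, ATP reagent was applied for 20 min at room temperature and luminescence recorded.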
p53null 39C kill – kills p53 null cells at the nonpermissive temperature; H1299 p53-null (neo) cells, 39C, ATPlite viability, 24 h; Potency, µM (doses to about 46.1 µM), actives largely listed as cytotoxic; 55,000 tested, 0.97% active; note: nearly all actives have a fitted effect of over 50% in size
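H1299 lung cancer cells, p53-null (H1299-neo) or expressing p53 A138V (H1299-p53A138V), were plated overnight at 37C, then exposed to compounds at up to 46 uM for 24 hr at 39C. Viability was read by ATP-based luminescence.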
NLuc sat counter – inhibits NanoLuc at saturating substrate, PMP22 counter-screen | shares compounds with PMP22 txn | Secreted NLuc enzyme (filtered S16 cell medium), Nano-Glo luminescence | Potency, µM (series often up to 57.5 µM), hits mostly inhibitors | 690 tested, 4% active | AID 1508638
NLuc Km counter – NanoLuc inhibition at Km substrate, PMP22 artifact check | shares compounds with PMP22 txn | secreted NLuc enzyme, coelenterazine luminescence, Km conditions | Potency, µM (titrated, usually from 57.5 µM), usual class: inhibitors | 690 tested, 5% active | AID 1508639
FLuc counter – counter-screen for PMP22 expression modulators: firefly luciferase inhibition; 690 tested, under 10 active; Potency, µM (titrated, usually from 57.5 µM), most hits filed as inhibitors; shares compounds with PMP22 txn; purified P. pyralis FLuc, luminescence, 10 min
Target sequence (P08659 whole entry, looked up): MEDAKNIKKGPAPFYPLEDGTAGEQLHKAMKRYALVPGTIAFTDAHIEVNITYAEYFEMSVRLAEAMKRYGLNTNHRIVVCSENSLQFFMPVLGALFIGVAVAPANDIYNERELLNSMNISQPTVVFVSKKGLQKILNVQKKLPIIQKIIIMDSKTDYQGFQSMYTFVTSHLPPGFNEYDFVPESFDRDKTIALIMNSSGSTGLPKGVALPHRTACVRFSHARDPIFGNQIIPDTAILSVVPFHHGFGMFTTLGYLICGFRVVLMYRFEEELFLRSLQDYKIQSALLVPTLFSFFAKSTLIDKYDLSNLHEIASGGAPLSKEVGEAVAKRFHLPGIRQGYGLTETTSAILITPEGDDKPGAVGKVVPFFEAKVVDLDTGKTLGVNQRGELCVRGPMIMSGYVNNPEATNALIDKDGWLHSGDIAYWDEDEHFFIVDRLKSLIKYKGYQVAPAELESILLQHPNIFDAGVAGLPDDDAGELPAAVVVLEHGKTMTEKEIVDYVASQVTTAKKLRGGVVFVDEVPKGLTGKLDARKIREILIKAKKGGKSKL
S16 F2sN tox cnf – S16 Schwann cell cytotoxicity, confirmatory; shares compounds with PMP22 txn; S16 Schwann cells viability, CellTiter-Glo ATP luminescence, 24 h; Potency, µM (titrated, usually from 57.5 µM), most hits filed as cytotoxic; 690 tested, 7% active
PMP22 txn cnf – confirmation of modulators of PMP22 gene transcription in S16 cells | AID 1508646 | Potency, µM (series often up to 57.5 µM), hits mostly inhibitors | S16 Schwann cells Pmp22-F2sN, dual luciferase, 24 h | shares compounds with PMP22 txn | 690 tested, 22% active; active = clear falling dose curves in both reporters; inconclusive = both reporters move, but less clearly or upward; inactive = either reporter flat; the % is the FLuc reporter signal
PMP22 prot conf – rat PMP22 protein level modulation, confirmatory; Potency, µM (doses to about 27.9 µM), hits mostly inhibitors; AID 1508647; 95 tested, under 10 active; shares compounds with PMP22 txn; S16 Schwann cells Pmp22-HiBiT, luminescence, 48 h
Target sequence (P25094 whole entry, looked up): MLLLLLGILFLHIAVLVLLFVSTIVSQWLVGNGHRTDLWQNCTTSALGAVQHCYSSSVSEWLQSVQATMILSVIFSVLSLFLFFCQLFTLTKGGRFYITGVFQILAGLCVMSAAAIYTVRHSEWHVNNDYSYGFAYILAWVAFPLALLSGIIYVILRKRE
Hits are given with their value; – = inactive; ? = inconclusive; · = no result given. Unless noted, calls come from the whole dose curve; as a rule, active = well fitted curve in the direction sought with a large enough effect; inconclusive = small, poorly fitted or top-dose-only effect, or another doubt; inactive = no such curve, though single readings can be large; an effect the other way counts as inactive or inconclusive.

SMILES	OvCa metastasis	S16 viability	mTORC1 inh	PMP22 txn	p53null 32C kill	p53null 39C kill	NLuc sat counter	NLuc Km counter	FLuc counter	S16 F2sN tox cnf	PMP22 txn cnf	others
COc1ccc(NC(=O)CCS(=O)(=O)c2nc(-c3cccs3)cc(C(F)(F)F)n2)cc1	?	?	?	7.6µM	?	–	–	?	–	?	12µM	PMP22 prot conf=–
COc1cc(C(=O)Nc2c(C(=O)Nc3ccccc3F)oc3ccccc23)cc(OC)c1OC	–	–	–	17µM	–	–	–	–	?	–	?
O=C(CCS(=O)(=O)c1nc(-c2cccs2)cc(C(F)(F)F)n1)Nc1ccc(OC(F)(F)F)cc1	–	?	–	?	–	?	–	?	–	?	9.1µM	PMP22 prot conf=?
CCNC(=O)Nc1ccc(Oc2ncnc(N)c2C=NOC)cc1Cl	–	·	·	·	·	·	·	·	·	·	·
Cc1cccc(NC(=O)c2cnn(-c3ccccc3)c2-n2cccc2)c1C	–	–	–	13µM	–	–	19µM	15µM	–	–	–
Cc1c[nH]c(C=C2C(=O)Nc3ccccc32)c1CCC(=O)O	–	·	·	·	·	·	·	·	·	·	·
CCOc1ccccc1NC(=O)c1c(NCc2ccc(C)o2)sc2c1CCCCC2	–	–	–	13µM	–	–	?	?	–	–	?
C=CCNc1c(O)cc2c(O)c1C[C@@H](C)C[C@H](OC)[C@@H](O)[C@@H](C)C=C(C)[C@H](OC(N)=O)[C@@H](OC)C=CC=C(C)C(=O)N2	–	·	·	·	·	·	·	·	·	·	·
COC(=O)CN1C(=O)C(O)(CC(=O)c2ccc(F)cc2)c2ccccc21 (configuration not stated)	–	?	?	–	–	–	·	·	·	·	·
CC1=Nc2cc(C(=O)NC3CCCC3)ccc2Sc2ccc(Br)cc21	–	–	?	?	–	–	·	·	·	·	·
C[C@@H]1CCO[C@H]2Cn3cc(C(=O)NCc4ccc(F)cc4F)c(=O)c(O)c3C(=O)N12	–	·	·	·	·	·	·	·	·	·	·
CC(C)(C)c1cnc(CSc2cnc(NC(=O)C3CCNCC3)s2)o1	–	·	·	·	·	·	·	·	·	·	·
O=C(CC12CC3CC(CC(C3)C1)C2)Nc1cccc2nc(NCCNCCO)ccc12	–	·	·	·	·	·	·	·	·	·	·
O=C(Nc1ccc(F)cc1Cl)C1CCN(c2ncnc3c2nc2n3CCCCC2)CC1	–	–	–	17µM	–	–	–	–	–	–	?
O=C(C=CC=Cc1ccc2c(c1)OCO2)N1CCCCC1	–	·	·	·	·	·	·	·	·	·	·
CCC(=O)N1CCc2cc(Br)cc(S(=O)(=O)N3CCC(C(=O)NC(C)(C)C)CC3)c21	–	–	–	–	–	–	–	–	–	–	–
CCc1ccccc1Nc1nn2c(=O)c3ccc(C(=O)Nc4cc(C)cc(C)c4)cc3nc2s1	–	–	–	7.27µM	–	–	–	?	–	21.7µM	11.5µM	PMP22 prot conf=–
Cc1cnc(-c2cc(N3CCN(C(=O)CCS(C)(=O)=O)CC3)ncc2Cl)c(C)c1	–	·	·	·	·	·	·	·	·	·	·
NC(=O)c1ccc(I)c([N+](=O)[O-])c1	–	·	·	·	·	·	·	·	·	·	·
COc1ccc(Cn2c(SCC(=O)NCc3ccccc3)nc3ccccc32)cc1	–	?	–	?	–	–	·	·	·	·	·
O=C(Cn1c(-c2cccs2)cc2ccccc21)NCCCN1CCN(c2ccccc2F)CC1	?	?	–	?	–	–	·	·	·	·	·
CCc1nnc(NC(=O)c2nc(S(C)(=O)=O)ncc2Cl)s1	–	?	?	9.5µM	–	–	?	?	–	?	14µM	PMP22 prot conf=?
CC(C)Cn1c(/C=C/c2ccccc2)nc2ccccc21	·	·	·	·	·	–	·	·	·	·	·
COc1ccc(Cl)cc1NC(=O)CCCS(=O)(=O)c1nc(-c2ccc(OC)c(OC)c2)cc(C(F)(F)F)n1	?	?	13µM	5µM	?	?	–	–	–	?	9.3µM	PMP22 prot conf=–
O=C(CSc1nc2cc(C(=O)NC3CCCC3)ccc2c(=O)n1CC1CCCO1)c1cccc(Cl)c1 (configuration not stated)	–	28µM	–	14µM	–	–	–	–	–	–	?
O=C1NC(=O)C(=Cc2ccc3nccnc3c2)S1	–	·	·	·	·	·	·	·	·	·	·
CCOc1ccc(-c2oc3ccc(C)cc3c(=O)c2O)cc1	–	–	–	–	–	–	·	·	·	·	·
O=C1CC(c2ccccc2)Cc2[nH]c(=O)c(-c3nc(-c4ccc(F)cc4)cs3)cc21 (configuration not stated)	–	–	?	3.4µM	–	–	?	?	–	–	?
O=C(Oc1ccc(Cl)cc1)c1cc(-c2ccc3c(c2)OCCO3)on1	–	–	–	–	–	–	·	·	·	·	·
